High-throughput results deposited in PubChem BioAssay by several laboratories.
Sampled rows, rich in hits. Any-hit rate of the full collection: about 4.8%.
MPTP inh: mitochondrial permeability transition pore inhibitors, primary screen, biochemical, isolated mouse mitochondria, absorbance; Ca2+ swelling absorbance, 30 min; hit rate 1.4% among 360,000; inhibition, % at 10 µM; AID 602449, 2012;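 active = inhibition of 50% or more, scaled per plate between neutral and stimulator controls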;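 note: 0% = DMSO wells given calcium and 100% = 1 mM EGTA wells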
Beta cell apopt: inhibitors of cytokine-induced beta cell apoptosis, primary screen, luminescence | INS-1E cytokine-induced death, ATP luminescence, 48 h; percent of positive-control rescue, neutral wells zero | protection from apoptosis, % (concentration not given with the values) | hit rate 0.8% among 300,000 | AID 435005, 2010;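 active = Every replicate reaches about 75%, or at least half do and their mean reaches it too, limit read from the data; inconclusive = At least half of replicates reach the limit but their mean does not; inactive = Under half of replicates reach the limit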;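 note: 0% = cytokine-treated negative control wells and 100% = positive control rescue; higher means more ATP so stronger rescue from cytokine killing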
Calb FLC: C. albicans growth inhibition with fluconazole, primary screen, CaCi-2 strain, Alamar Blue fluorescence; C. albicans CaCi-2 (fluconazole-resistant clinical isolate) + fluconazole, 48 h; growth inhibition, % (test concentration not listed); hit rate 0.57% among 300,000; AID 1979, 2009;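 active = growth inhibition above about 58% in most replicates, limit read from the data, passing the limit was not always enough; inconclusive = exactly half the replicates above a set limit; inactive = most replicates below a set limit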;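 note: all wells also contain fluconazole at 8 µg/ml as a sub-toxic cotreatment; 0% = median of DMSO wells and 100% = median of geldanamycin control wells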
Mdm2-MdmX inh: inhibitors of human Mdm2-MdmX association, primary screen, cell-based, luminescence, split luciferase, SaOS-2, uHTS; inhibition, % at 8 µM; SaOS-2 split-luciferase Mdm2/MdmX complementation; hit rate 3% among 330,000; Protein Mdm4 (Homo sapiens) + E3 ubiquitin-protein ligase Mdm2 (Homo sapiens), …;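 active = inhibition of at least 50% at 8 µM in the primary screen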
CSC inhib: cancer stem cell viability inhibitors, primary screen, luminescence | inhibition, % at 7.5 µM | hit rate 1.1% among 300,000 | cancer stem cell-like cells viability; in the data active = inhibition above about 75%; inconclusive = no clear call, values can overlap the other calls; tested in HMLE shEcad cells
Mdm2 MdmX conf: Mdm2-MdmX complex disruptors, retested hits, confirmation, luminescence, single concentration. shares compounds with Mdm2-MdmX inh. Mdm2-MdmX binding, luminescent assay. inhibition, % at 8 µM. hit rate 55% among 10,000. AID 489028, 2010; in the data active = inhibition above about 40%
FLuc counter: full-length luciferase signal inhibition, confirmation, counter-screen for Mdm2/MdmX interaction inhibitor project, cell-based, single concentration, SaOS-2. shares compounds with Mdm2-MdmX inh. SaOS-2 full-length luciferase counterscreen, luminescence. inhibition, % at 8 µM. hit rate 77% among 6,200. AID 504607, 2011;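 active = mean inhibition at 8 µM reaching about 37%, which flags the compound as non-specific, limit read from the data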;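 note: p53-null SaOS-2 cells with luciferase driven by a doxycycline-inducible promoter; compound on cells about two nights before reading with doxycycline added after day one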
Active calls of the source: *; ? = inconclusive; . = no result given; ! = not confirmed by another sample.

SMILES	MPTP inh	Beta cell apopt	Calb FLC	Mdm2-MdmX inh	CSC inhib	Mdm2 MdmX conf	FLuc counter
Cc1oc(-c2ccc(Cl)cc2)nc1CS(=O)CC(=O)NCCCN1CCCC(C)C1 (stereo not drawn)	-1	-3	6	30	-2	.	.
COc1ccc(/C=C/C(=O)Nc2ccc3nc4n(c(=O)c3c2)CCCC4)cc1	2	1	4	70*	56	3	.
Cc1cc(C)c2ccc(NN)nc2c1O	2	5	58	59*	20	41*	47*
Cc1sc2nc(C3CC3)nc(SCC(=O)N3CCCc4ccccc43)c2c1C	.	6	6	71*	42	23	.
Oc1[nH]c2ccccc2c1N=Nc1ncnc2c1oc1ccccc12	.	2	9	100*	-4	2	.
COc1ccc(Cl)cc1C(=O)O/N=C(\N)c1ccc(Cl)cc1	-1	9	18	71*	-7	45*	81*
O=C(N/N=C/c1cc([N+](=O)[O-])ccc1O)c1cccc2ccccc12	1	102*	39	62*	11	68*	43*
CC(=O)N1N=C(c2ccco2)CC1c1ccco1 (stereo not drawn)	2	-8	18	7	-9	.	.
CCOC(=O)C1CCN(S(=O)(=O)c2cccc3nonc23)CC1	-2	6	1	-1	-1	.	.
CC(=O)c1c(C)[nH]c(C(=O)Nc2cccc(S(=O)(=O)N3CCCCC3)c2)c1C	38	-1	.	72*	-1	36	.
Cc1noc(C)c1S(=O)(=O)N(CC(=O)NC1CCC(C)CC1)c1ccc(C(C)C)cc1 (stereo not drawn)	1	6	-2	24	14	.	.
Cc1c(C)c2cc(Cl)c(OCC(=O)Nc3ccccn3)cc2oc1=O	0	.	.	.	.	.	.
CN(C)c1ccnc2c[cH-]cc12.[Fe].c1ccc(-[c-]2[c-](-c3ccccc3)[c-](-c3ccccc3)[c-](-c3ccccc3)[c-]2-c2ccccc2)cc1 (stereo not drawn)	18	35	11	98*	-13	78*	37*!
C=CCNC(=O)C1CC(=O)N(c2ccc(OCC(=O)Nc3ccc(Cl)c(C(F)(F)F)c3)cc2)C1 (stereo not drawn)	1	.	-25	78*	-8	12	.
Cc1cc(NCCCO)n2nc(-c3cccs3)cc2n1	0	4	6	15	-7	.	.
O=S1(=O)CC(N2CCN(CCO)CC2)CN1Cc1cn(Cc2ccccc2C(F)(F)F)nn1 (stereo not drawn)	-2	.	.	.	.	.	.
COc1ccc(NC(=O)c2ccccc2F)cc1Cl	0	-5	3	-41	0	.	.
N/C(=N\OC(=O)c1cc(Br)ccc1Cl)c1ccccn1	-1	.	?	-103	-7	.	.
CNc1nc(-c2ccc([N+](=O)[O-])cc2)cs1	-4	-4	-2	-5	10	.	.
CCn1c2ccccc2c2cc(NC(=O)c3coc(=O)c(Br)c3)ccc21	8	36	0	74*	66	32	38*
CCOC(=O)c1[nH]c(C)c(C(=O)c2cc(F)ccc2F)c1C	0	16	3	59*	60	56*	76*
COc1ccc(-c2cc3c(=O)n(CC(=O)NCCCN4CCC(N5CCCCC5)CC4)nc(C)n3n2)cc1	0	-12	-2	99*	-16	100*	46*
CN1C(=O)N(CC(=O)N2CCN(S(=O)(=O)c3ccc4c(c3)CCC4)CC2)C(=O)C12CCCCC2	0	.	.	23	.	.	.
COc1ccc(C2(C)NC(=O)NC2=O)cc1OC (stereo not drawn)	1	.	1	10	-15	.	.
COc1ccc(CCNC2=C(Cl)C(=O)N(CCc3ccccc3)C2=O)cc1OC	0	5	1	12	-1	.	.
SMILES	MPTP inh	Beta cell apopt	Calb FLC	Mdm2-MdmX inh	CSC inhib	Mdm2 MdmX conf	FLuc counter
CC(=O)Nc1cc2c(c([N+](=O)[O-])c1C)C(C)(C)CC2(C)C	1	.	.	.	.	.	.
COc1ccccc1C(O)c1ncc(-c2cccc(C(F)(F)F)c2)[nH]1 (stereo not drawn)	2	.	.	.	.	.	.
CC(=O)c1ccccc1-c1csc2ncnc(Sc3nnnn3C)c12	-1	-35	.	32	24	.	.
C/C(=N\NC(=O)CCCNc1ccccc1)c1ccncc1	-2	-6	-10	6	.	.	.
CC(=O)Nc1ccc(C(=O)OCC(=O)N(c2ccccc2)C2CCS(=O)(=O)C2)cc1 (stereo not drawn)	-1	1	.	2	.	.	.
CCc1nnc(NC(=O)c2nc(S(=O)(=O)Cc3cccc(C)c3)ncc2Cl)s1	-1	-30	14	100*	110*	99*	51*
CC(C)N(Cc1nccn1C)C(=O)c1cc(COc2ccc3ncccc3c2)on1	26	4	6	29	-5	.	.
COCCCNc1nc(N)c([N+](=O)[O-])c(Nc2cc(OC)ccc2OC)n1	4	-8	-5	70*	-4	27	.
CSc1ccc(-c2nc3cnccn3c2Nc2ccc3c(c2)OCO3)cc1	2	2	-1	55*	16	11	.
COc1ccc(CC(=O)Nc2ccc(/C(C)=N/NC(=O)c3cccc([N+](=O)[O-])c3)cc2)cc1	0	-3	-1	57*	-3	-4	.
CCCCOC(=O)Cn1c(=O)n(CC(=O)OCCCC)c2ccccc21	-2	-4	-2	-8	-2	.	.
Cc1cccc(N/C=C/c2onc(C)c2[N+](=O)[O-])c1	14	7	10	-74	-5	.	.
CC(C)C(=O)NC(c1ccccc1)c1cc([N+](=O)[O-])c2cccnc2c1O (stereo not drawn)	1	91*	0	81*	147*	72*	42*
Nc1nc(SCC(=O)c2c(N)n(Cc3ccccc3)c(=O)[nH]c2=O)n[nH]1	3	-2	0	11	-4	.	.
CC1=C(C(N)=O)C(c2ccccn2)n2nc(SCc3ccccc3Cl)nc2N1 (stereo not drawn)	0	-7	-4	-30	1	.	.
O=Nc1c(-c2c(O)[nH]c3cc(Br)ccc23)[nH]c2ccccc12	12	10	53	99*	103*	31	.
Cc1nc(S/C(C(=O)O)=C2/C(=O)Nc3ccccc32)n[nH]1	1	-1	9	17	-7	.	.
CCC(=O)N/C(N)=N/c1nc(C)c2cc(OC)ccc2n1	-2	-5	?	62*	15	41*	61*
CSCCC(NC=O)C(=O)NC(C)C(=O)O (stereo not drawn)	0	.	.	.	.	.	.
CCOc1ccc(S(=O)(=O)N2CCOCC2)cc1NC(=O)CSCC(=O)Nc1ccc(OC)cc1	0	.	.	.	.	.	.
